# Results as given in PubChem BioAssay (EPA / NIEHS).
# Values joined by “and” are separate entries in the source; they are usually repeats but may differ in a detail not shown here. Identical values can stand only once. Records with an inconclusive call do not appear. Some structures have more than one record in an assay (separate samples or runs), and their calls can disagree. Active and inactive are the calls of the source. Rule for the calls, unless noted: active = hit-call score of the fitted dose curve at least 0.9, where 1 is the maximum; inactive = score below 0.9.
# Assays:
# [1] = CCTE_Shafer_MEA_acute_cross_correlation_HWHM: CCTE's Neural Acute Assay for Cross Correlation at Half Width at Half Maximum, Shafer Lab (AID 2284026);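 note: percent change per well from pre-dose baseline in spike cross-correlogram half width; hits are a decrease in cross-correlogram half width relative to DMSO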;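 for outcome: spontaneous network firing of rat primary cortical neurons on multiwell microelectrode arrays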
# Procedure, shortened: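 Rat cortical neuron cultures on microelectrode arrays were equilibrated 20 min at 37 C, recorded 40 min at baseline, then 40 min after compound addition (0.03-40 uM, ≥3 wells). Spikes were detected at 8x rms noise after 300-5000 Hz band-pass filtering.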
# [2] = CCTE_Shafer_MEA_acute_synchrony_index: CCTE's Neural Acute Assay for Synchrony, Shafer Lab (AID 2284027);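 note: network synchrony index of spontaneous spiking in primary rat cortical neurons on MEAs; fitted for loss of signal so actives lower synchrony relative to DMSO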
# Procedure, shortened: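 The synchrony index is taken as percent change per well between a 40 min baseline and a 40 min recording with compound (0.03–40 uM), at 37C. Rat cortical cultures on multiwell MEAs at DIV 13 or 15, spike threshold 8× rms noise.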
# [3] = biological target: Estrogen receptor (Homo sapiens) (UniProt P03372); assay: CCTE_Deisenroth_AIME_384WELL_LUC_Active: CCTE's 384-well Estrogen Receptor Transactivation Assay with AIME metabolic competence (ERTA luciferase; metabolism positive), Deisenroth Lab (AID 2284030; active = hit-call score of the fitted dose curve at least 0.9, where 1 is the maximum)
# Chain of Estrogen receptor (Homo sapiens) (P03372 whole entry, looked up): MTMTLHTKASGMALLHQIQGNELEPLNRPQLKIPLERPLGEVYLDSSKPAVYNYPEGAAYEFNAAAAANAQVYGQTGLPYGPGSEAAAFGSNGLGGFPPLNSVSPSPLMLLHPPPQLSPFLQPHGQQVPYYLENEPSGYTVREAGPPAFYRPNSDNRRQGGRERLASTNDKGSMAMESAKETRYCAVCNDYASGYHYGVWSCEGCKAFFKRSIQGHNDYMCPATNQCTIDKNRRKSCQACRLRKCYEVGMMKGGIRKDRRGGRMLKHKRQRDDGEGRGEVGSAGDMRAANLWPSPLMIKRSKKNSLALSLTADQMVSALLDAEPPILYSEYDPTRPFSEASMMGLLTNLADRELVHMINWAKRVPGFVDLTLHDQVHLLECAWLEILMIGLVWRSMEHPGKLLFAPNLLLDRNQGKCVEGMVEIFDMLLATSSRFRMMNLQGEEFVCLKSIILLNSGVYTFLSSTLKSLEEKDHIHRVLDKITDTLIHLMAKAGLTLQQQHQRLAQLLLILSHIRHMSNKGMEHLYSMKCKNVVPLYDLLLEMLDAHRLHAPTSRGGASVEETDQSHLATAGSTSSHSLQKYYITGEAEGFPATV
# Procedure, shortened: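 AIME metabolism-positive mode: chemicals 0.002 - 200 uM, 2 h with alginate-bound PB/BNF-induced rat S9 → medium to VM7Luc4E2 ERTA, 24 h → luciferase. Positive fit vs 17beta-estradiol; n=4 typical.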
# [4] = CCTE_Shafer_MEA_dev_firing_rate_mean: CCTE's Neural Network Formation Assay for Mean Firing Rate, Shafer Lab (AID 2284031)
# Procedure, shortened: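 Spike frequency (spikes/recording length, averaged over active electrodes) was recorded on days 5, 7, 9 and 12 and collapsed to AUC; rat cortical cultures received compound continuously over 12 days of network development.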
# [5] = CCTE_Deisenroth_AIME_384WELL_CTox_Inactive: Cytotoxicity Assessment (CTOX) in CCTE's 384-well Estrogen Receptor Transactivation Assay without AIME metabolic competence (metabolism negative), Deisenroth Lab (AID 2284039; active = hit-call score of the fitted dose curve at least 0.9, where 1 is the maximum;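 note: cell viability via live-cell protease substrate cleaved to fluorescent probe; cells exposed 24 h to medium preincubated 2 h with alginate-water beads without S9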)
# Procedure, shortened: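 VM7Luc4E2 cells, metabolism-negative arm: test chemicals (0.002–200 uM, 10 points) pre-incubated 2 h with alginate-water microspheres, then medium transferred to cells for 24 h. Viability read as protease-substrate cleavage to fluorescent probe; loss-of-signal, bidirectional fitting.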
# [6] = CCTE_Shafer_MEA_dev_active_electrodes_number: CCTE's Neural Network Formation Assay for Number of Active Electrodes, Shafer Lab (AID 2284040; active = hit-call score of the fitted dose curve at least 0.9, where 1 is the maximum;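 for AC50: potency for loss of active electrodes versus DMSO so lower counts are hits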)
# Procedure, shortened: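 Counts electrodes per well firing at least 5 spikes/min, recorded on days 5, 7, 9 and 12 in rat cortical cultures dosed continuously from plating (treatment refreshed DIV 5, 9). Value is the area under the curve over recordings, fitted downward relative to DMSO.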
# [7] = biological target: Estrogen receptor (Homo sapiens) (UniProt P03372); assay: CCTE_Deisenroth_AIME_384WELL_LUC_Shift: CCTE's 384-well Estrogen Receptor Transactivation Assay with AIME metabolic competence data shift (ERTA luciferase; difference in metabolism positive and negative), Deisenroth Lab (AID 2284041);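 note: shift is response with S9 minus without S9 so positive means metabolism raised ER signal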
# Procedure, shortened: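 Here, parent compounds undergo 2 h phase I metabolism by PB/BNF-induced rat S9 before 24 h transactivation in VM7Luc4E2 cells; the curve models S9-positive minus S9-negative response over a 10-point series.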
# [8] = CCTE_Shafer_MEA_dev_burst_rate: CCTE's Neural Network Formation Assay for Burst Rate, Shafer Lab (AID 2284042)
# Procedure, shortened: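 Primary rat cortical neurons on PEI-coated 48-well MEA plates (laminin added with cells at plating) (16 electrodes/well), exposed from plating to day 12, dosing renewed at DIV 5 and 9. Burst rate averaged over active electrodes, recorded DIV 5, 7, 9, 12, summarized as AUC; loss versus DMSO.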
# [9] = CCTE_Deisenroth_AIME_384WELL_CTox_Active: Cytotoxicity Assessment (CTOX) in CCTE's 384-well Estrogen Receptor Transactivation Assay with AIME metabolic competence (metabolism positive), Deisenroth Lab (AID 2284037; active = hit-call score of the fitted dose curve at least 0.9, where 1 is the maximum;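 note: chemicals first conditioned 2 h by alginate-bound induced rat liver S9 before cells; activity means signal loss indicating cell death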)
# Procedure, shortened: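 VM7Luc4E2 breast cells received medium pre-incubated 2 h with chemical over alginate microspheres holding induced male Sprague Dawley rat liver S9; viability read 24 h later by protease-substrate fluorescence. Loss of signal, bidirectional fit, 0.002–200 uM.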
# [10] = biological target: Estrogen receptor (Homo sapiens) (UniProt P03372); assay: CCTE_Deisenroth_AIME_384WELL_LUC_Inactive: CCTE's 384-well Estrogen Receptor Transactivation Assay without AIME metabolic competence (ERTA luciferase; metabolism negative), Deisenroth Lab (AID 2284038; active = hit-call score of the fitted dose curve at least 0.9, where 1 is the maximum;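 note: hits raise estrogen receptor luciferase signal so potencies reflect agonists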)
# Procedure, shortened: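 VM7Luc4E2 ER transactivation, luciferase bioluminescence after 24 h, using medium pre-incubated 2 h with S9-free alginate microspheres. Concentrations 0.002–200 uM; gain of signal fitted relative to 17beta-estradiol.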
structure (smiles),measurement,setting,value
CC(C)N(C(=O)COc1nnc(C(F)(F)F)s1)c1ccc(F)cc1,AC50,[1],20 µM (active) and 10.9 µM (active)
same,AC50,[2],15 µM (active)
same,outcome,[2],inactive
same,outcome,[3],inactive
same,outcome,[4],inactive
same,outcome,[5],inactive
same,outcome,[6],inactive
same,outcome,[7],inactive
same,outcome,[8],inactive
O=C(O)COc1ccc(Cl)cc1Cl,outcome,[4],inactive
same,outcome,[5],inactive
same,AC50,[6],50 µM (active)
same,outcome,[8],inactive
COP(=S)(OC)Oc1ccc(SC)c(C)c1,AC50,[1],31.2 µM (active)
same,AC50,[2],29.1 µM (active)
CNC(=O)/C=C(\C)OP(=O)(OC)OC,outcome,[1],inactive
same,outcome,[2],inactive
same,outcome,[3],inactive
same,outcome,[9],inactive
same,outcome,[10],inactive
same,outcome,[7],inactive
O=C(O)CCCOc1ccc(Cl)cc1Cl,outcome,[1],inactive
same,outcome,[2],inactive
CNC(=O)Oc1cccc(N=CN(C)C)c1,outcome,[3],inactive
same,outcome,[9],inactive
same,outcome,[10],inactive
same,outcome,[5],inactive
same,outcome,[7],inactive
Cc1[nH]c(=O)n(C(C)(C)C)c(=O)c1Cl,outcome,[3],inactive
same,outcome,[9],inactive
same,outcome,[10],inactive
same,outcome,[5],inactive
same,AC50,[7],66.1 µM (active)
CCOCN(C(=O)CCl)c1c(C)cccc1CC,outcome,[9],inactive
same,outcome,[7],inactive
CNC(=O)Oc1ccccc1OC(C)C,outcome,[3],inactive
same,outcome,[10],inactive
same,outcome,[7],inactive
CC(C)(C)C(O)/C(=C\c1ccc(Cl)cc1Cl)n1cncn1 (configuration not stated),AC50,[9],148 µM (active)
same,AC50,[5],144 µM (active)
same,outcome,[7],inactive
N#Cc1c(Cl)c(Cl)c(Cl)c(C#N)c1Cl,outcome,[1],inactive
same,outcome,[2],inactive
CCCN(CCOc1c(Cl)cc(Cl)cc1Cl)C(=O)n1ccnc1,outcome,[1],inactive
same,outcome,[2],inactive
COP(=S)(OC)Oc1ccc([N+](=O)[O-])cc1,outcome,[4],inactive
same,AC50,[6],20.2 µM (active)
same,outcome,[8],inactive
O=C1c2ccccc2C(=O)N1SC(Cl)(Cl)Cl,outcome,[1],inactive
same,outcome,[2],inactive
Clc1ccccc1-c1nnc(-c2ccccc2Cl)nn1,outcome,[1],inactive
same,outcome,[2],inactive
same,outcome,[3],inactive
same,outcome,[9],inactive
same,outcome,[10],inactive
same,outcome,[5],inactive
same,outcome,[7],inactive
